Source: PubChem BioAssay AID588517 (NMMLSC, 2011)
Screen size: about 1,700 compounds; about 65 (4%) were called active.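 How the source made its calls: active means fluorescence ratio to DMSO above its plate's cutoff, the plate mean ratio plus 5 SD (cut at about 210% in these data); inactive means the rest.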 A selection follows.

test: intrinsic fluorescence of compounds, yeast control strain – S. cerevisiae AD/pABC3, flow cytometry, Cherry Pick1 set, artefact control for antifungal efflux pump inhibitor project, confirmation (AID 588517);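 further: unstained yeast with no Nile Red so the signal is compound autofluorescence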; conditions: S. cerevisiae AD/pABC3, compound fluorescence, at 10 µM, stronger effect = higher value

Structure (SMILES)	fluorescence ratio to DMSO
O=C1NC(=O)C2C1C(c1ccc([N+](=O)[O-])cc1)=NN2Cc1ccccc1 (stereo unspecified)	152% (inactive)
Cc1ccc(/C=C(\C#N)C(=O)Nc2cccc3ncccc23)o1	98.6% (inactive)
O=C(Cc1ccccc1)NCC1OCCc2ccccc21 (stereo unspecified)	109% (inactive)
COc1ccccc1CSc1ncc(-c2ccc([N+](=O)[O-])cc2)[nH]1	110% (inactive)
O=C(CSc1nnc(-c2cccnc2)n1Cc1ccco1)c1ccc(Cl)c(Cl)c1	104% (inactive)
Cc1nn(C)cc1N1C(=O)c2cccc3c(N)ccc(c23)C1=O	111% (inactive)
CC(/C=C/c1ccccc1)=N\NC(=O)C1CC1(C)c1ccccc1 (stereo unspecified)	94.4% (inactive)
C=CCC[C@@H](Cc1ccc(F)cc1)C(=O)OC[C@H](Cc1c[nH]c2ccccc12)NC(=O)[C@@H](CC=C)CC(=O)N(CCO)Cc1ccccc1	92.1% (inactive)
CCOc1ccc(/C=C2\SC(=S)N(NC(=O)c3ccncc3)C2=O)cc1OC	100% (inactive)
CN=C(c1ccccc1)c1c(C)cccc1C	103% (inactive)
CCOC(=O)c1c(NC(=S)NC(=O)c2ccco2)sc2c1CCCC2	81.2% (inactive)
O=C(/C=C/c1c(Cl)cccc1Cl)NCc1ccccc1	98.2% (inactive)
CC1CCc2c(sc(NC(=O)c3ccc(Cn4cc(Br)cn4)o3)c2C(N)=O)C1 (stereo unspecified)	100% (inactive)
O=C(OCc1ccc(-c2ccccc2)cc1)c1cccc(O)c1	116% (inactive)
COc1cccc(-c2sc3ccc(OC)cc3c2-c2ccc(OCCN3CCCCC3)cc2)c1	103% (inactive)
CCCCCCCCCCCCCCCC(=O)OC/C=C(C)/C=C/C=C(C)/C=C/C1=C(C)CCCC1(C)C	106% (inactive)
Cc1c(CCOC(=O)CC23CC4CC(CC(C)(C4)C2)C3)sc[n+]1Cc1ccc([N+](=O)[O-])cc1	106% (inactive)
Cc1ccc(N=C2NC(=O)/C(=C/C=C/c3ccco3)S2)cc1C	104% (inactive)
COc1ccc(-c2sc3ccccc3c2-c2ccc(OCCN3CCOCC3)cc2)cc1	108% (inactive)
O=C(Cn1c(COc2ccccc2)nc2ccccc21)Nc1cc(Cl)c(Cl)cc1Cl	93.4% (inactive)
CCCc1nc(N2CCN(C)CC2)c2sc(=S)n(-c3ccccc3)c2n1	99.3% (inactive)
COc1ccc(C(=O)NC2CC(C)(C)Cc3c2cnn3-c2ccccc2)c(OC)c1 (stereo unspecified)	100% (inactive)
COc1ccc(S(=O)(=O)N2CCOC2CNC(=O)C(=O)NCc2ccc(F)cc2)cc1 (stereo unspecified)	113% (inactive)
Cc1ccc(Cn2nnc3c(=O)[nH]c(C4CCN(S(=O)(=O)/C=C/c5ccccc5)CC4)nc32)cc1	110% (inactive)
O=C(CCCCCn1c(=O)[nH]c2ccccc2c1=O)NCCc1c[nH]c2ccccc12	110% (inactive)
COc1ccc(C(=O)NC(=S)Nc2ccc(N3CCCC3)cc2)cc1OC	102% (inactive)

Structure (SMILES)	fluorescence ratio to DMSO
C/C(N)=C(/C#N)C(=O)COC(=O)c1cc(-c2cccc(Br)c2)nc2ccccc12	110% (inactive)
NNC(=O)COc1ccc(C2SCCS2)cc1	85.2% (inactive)
COc1ccc(/C=C(\C#N)c2c[nH]c3ccccc23)cc1	106% (inactive)
Cc1csc(NC(=O)c2ccc(-c3ccc(Cl)cc3Cl)o2)n1	96.6% (inactive)
CCNC(=O)c1c(O)c2cccc3c2n(c1=O)CC3	83.8% (inactive)
COc1ccccc1NC(=O)C1CCCN1S(=O)(=O)c1ccc(Cl)cc1 (stereo unspecified)	108% (inactive)
CCn1c(/C=C/c2ccc([N+](=O)[O-])o2)nc2ccccc2c1=O	431% (active)
CCOc1ccc2nc(Cl)c(C3CC(c4ccccc4)=NN3C(=O)c3cccs3)cc2c1 (stereo unspecified)	95.5% (inactive)
CC(C)C(=O)N1CCC2(CC1)Oc1ccc(F)cc1C(=O)C21CC(c2ccccc2)=NO1 (stereo unspecified)	97.8% (inactive)
CSCCC(NS(=O)(=O)c1ccc(C)cc1)C(=O)N1CCCC1 (stereo unspecified)	90.1% (inactive)
CSCCC(NC(=O)COc1ccccc1)C(=O)OCCOc1ccc(Br)cc1 (stereo unspecified)	93.4% (inactive)
CCOc1ccccc1/C=c1\sc2nc(-c3ccco3)nn2c1=O	126% (inactive)
CC[n+]1cc(C)ccc1/C=C/c1ccc(N(C)C)cc1	1680% (active)
COc1ccc2[nH]c3c(C)c4cc[n+](C)cc4c(C)c3c2c1	115% (inactive)
Cc1cc(C(=O)Nc2ccc(C)c(S(=O)(=O)N3CCOCC3)c2)c2ccccc2n1	91.8% (inactive)
Cc1oc2cc3oc(=O)ccc3cc2c1C	104% (inactive)
CC12CCC(C(=O)N(c3cccc(Cl)c3)C1=O)C2(C)C (stereo unspecified)	102% (inactive)
Cc1nn(C)cc1C(=O)Nc1ccccc1Br	85.7% (inactive)
COc1ccc(C(=O)NC2CCCc3c2cnn3-c2cccc(C)c2C)c(OC)n1 (stereo unspecified)	92.9% (inactive)
CCNc1c(NS(=O)(=O)c2ccc(C3CCCCC3)cc2)c(=O)oc2ccccc12	94% (inactive)
COc1ccc2sc(-c3ccccc3OC)c(-c3ccc(OCCN4CCCC4)cc3)c2c1	112% (inactive)
COc1ccccc1/C=C/C=N/n1c(-c2ccc(Cl)cc2Cl)n[nH]c1=S	101% (inactive)
Cc1cc(C)cc(NC(=O)C(OC(=O)c2ccc(O)cc2)c2ccccc2)c1 (stereo unspecified)	103% (inactive)
COc1ccc(C(=O)C2CCCN(Cc3cccn3-c3ccccn3)C2)c(C)c1 (stereo unspecified)	109% (inactive)
CN(C)S(=O)(=O)c1cc(C(=O)Nc2ccn(C)n2)c(Cl)cc1Cl	93.7% (inactive)
Cc1ccc(Cn2c(C)nc3c(c2=O)c2nc4ccccc4nc2n3Cc2ccco2)cc1	105% (inactive)

Structure (SMILES)	fluorescence ratio to DMSO
CCc1ccc(NC(=O)Cn2ncn3c(cc4ccccc43)c2=O)cc1	105% (inactive)
CC(/C=N/NC(=O)c1cc(-c2ccc3ccccc3c2)n[nH]1)=C\c1ccco1	88.7% (inactive)
O=C(NCc1ccccc1)C(=O)NCC1OCCN1S(=O)(=O)c1ccc(Br)cc1 (stereo unspecified)	90.8% (inactive)
CN1CCN(S(=O)(=O)c2ccc(NC(=S)NC(=O)C3CC3)cc2)CC1	106% (inactive)
COc1ccc(NC(=S)N2CCc3cc(OC)c(OC)cc3C2)cc1	102% (inactive)
Cc1cc(/C=N/NC(=O)CC2(C)OCCO2)c(C)n1-c1ccc(Cl)c(Cl)c1	102% (inactive)
Cc1ccc2[nH]c3c(=O)n(CC(=O)NCCc4ccc(Cl)cc4)ncc3c2c1	107% (inactive)
O=C(Cc1ccc(Br)cc1)N1CCN(c2ccccn2)CC1	98.2% (inactive)
CCCCOc1ccc(C(=O)NCC(=O)OCC(=O)c2c(N)n(C)c(=O)n(C)c2=O)cc1	97.6% (inactive)
Cc1nc2c(C(=O)NCc3ccc4c(c3)OCO4)c[nH]n2c(=O)c1Cc1ccccc1F	84.3% (inactive)
Cc1ccc2c(c1)NC(=O)[C@@]1(C)[C@@H](c3ccccc3)[C@H]3COc4ccc(Cl)cc4[C@@H]3N1C2=O	103% (inactive)
CCCCN1C(=O)/C(=C/C=C2/C=Cc3ccccc3N2CC)SC1=S	68.5% (inactive)
O=S(=O)(c1ccccc1)N1CCc2ccccc21	163% (inactive)
CCCc1nnc(SCC(=O)Nc2ccc(C(=O)OCC)cc2)o1	116% (inactive)
CCCCCC(=O)Nc1ccc(C(=O)N/N=C/c2ccc([N+](=O)[O-])cc2)cc1	103% (inactive)
O=C(CN1C(=O)C2C3CCC(C3)C2C1=O)Oc1ccc2ccccc2c1 (stereo unspecified)	107% (inactive)
Cc1ccc(OCc2cc(C(=O)N(C)CCc3ccccc3)no2)cc1C	106% (inactive)
CCOc1ccc(C2/C(=C(/O)c3ccc4c(c3)CC(C)O4)C(=O)C(=O)N2CCCn2ccnc2)cc1 (stereo unspecified)	107% (inactive)
COc1cccc(NC(=O)CN(C)C(=O)/C=C/c2cc(OC)ccc2OC)c1	91.9% (inactive)
C[n+]1ccc(/C=C/c2c[nH]c3ccccc23)cc1	385% (active)
O=C(CNC(=O)c1ccc(-c2ccccc2)cc1)OCc1ccc(Cl)cc1	110% (inactive)
CCOC(=O)CNC(=O)CSc1nnnn1-c1cc(C)ccc1C	101% (inactive)
Cc1cccc(NC(=O)COc2ccccc2C)n1	95% (inactive)
O=C(Nc1ccc(NC(=O)c2cccs2)cc1)c1ccc2ccccc2c1	109% (inactive)
